The values below come from PubChem BioAssay AID1628 (Sanford-Burnham Center for Chemical Genomics, 2009).

The whole screen tested about 190,000 compounds, of which about 930 (0.49%) were called active. The list shows a part of the results. Potency and affinity values are given separately. A number with no mark means an inactive call.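 Rule for the calls: active = z-score of insulin promoter reporter brightness in nuclei below -3 at 5 µM, with at least 500 cells counted; inconclusive = wells with under 500 cells, flagged as toxic or sparse; inactive = the rest.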

The experiment can be described thus: insulin promoter down-regulators in MIN6 cells, imaging, high-content screening, mouse beta cells (AID 1628). The settings on record: MIN6 insulin promoter GFP reporter, at 5 µM, stronger effect = lower value.
For `CC1CCCc2sc3nc(NCc4ccco4)n4ncnc4c3c21` (stereo unspecified), the z-score was -3.54 (active).

As for `COc1ccc(N(C)S(=O)(=O)c2cccc(C(=O)Nc3nc4ccccc4[nH]3)c2)cc1`, the z-score was -3.07 (active).

Regarding `CCCCCCc1cc2cc(C(=O)Nc3ccc(OC)cc3)c(=O)oc2cc1O`, the z-score is -4.12 (active). For `CSc1c(C#N)c(N)nc2sc(C(=O)c3ccc(Cl)c(Cl)c3)c(N)c12` the value was 5.56; for `Nc1c(C(=O)N/N=C/c2ccccc2Cl)oc2nc(-c3ccccc3)cc(-c3ccco3)c12`, 6.17; for `CCOc1cc(/C=N/NC(N)=O)cc(Br)c1OCc1ccccc1F`, -5.46 (active). For `CCOc1cc(/C=C/C(=O)Nc2ccc(C(=O)NCCN(CC)CC)cc2)ccc1OCC(C)C` the value was -4.98 (active).

As for `C=CCn1c(SCCOc2ccc(OC)cc2)nnc1C(C)NC(=O)Cc1ccc(OC)cc1` (stereo unspecified), the z-score was 4.23.

Take `Cc1ccc(CNc2ccc3c(c2)OCO3)cc1`: the z-score was 5.54. For `CCc1ccc(NC(=O)c2c(C(=O)Nc3ccccc3)sc3nc(C)cc(=O)n23)cc1` the value was -3.57 (active). For `O=C(N=C1SCC(=O)N1c1ccccc1Cl)c1ccccc1` the value was 5.04; for `CS(=O)(=O)N1CCc2cc(-c3csc(NC(=O)Cc4cccs4)n3)ccc21`, -3.24 (active); for `COc1ccc(/C=C(\C#N)C(=O)OCC(=O)Nc2c(C)cccc2C(C)C)cc1`, 3.36. For `c1ccc2c(c1)CCN(CCCNc1nc3ccccc3n3cnnc13)C2` the value was -3.05 (active).

As for `COc1ccc(OC)c(C2=Nn3c(nnc3C3CCCCC3)SC2)c1`, the z-score is -6.49 (active). As to `CC(=O)c1sc2nc(-c3cccs3)cc(C(F)(F)F)c2c1N`, the z-score is 14.9. For `COc1ccc(CCn2c(C3CCCCC3)nc3c(c(=O)c4ccccc4n3C)c2=O)cc1` the value was -3.39 (active); for `COC(=O)CSc1nc2ccccn2c(=O)c1C=O`, 4.58; for `O=C(CN1CCCCCCC1)N/N=C/c1ccc(F)cc1F`, -7.88 (active).

With `c1cncc(-c2nc(NCc3ccco3)c3ccccc3n2)c1`, the z-score was -3.11 (active). For `CCCCC(=O)Nc1ccc2c(c1)nc1n2CCSC1` the value was 3.16; for `c1ccc2nc(-c3ccc4c(c3)OCO4)ccc2c1`, -0.48; for `CCOC(=O)c1sc(=S)n(-c2ccccc2)c1N(C(C)=O)C(C)=O`, 1.57. For `Fc1ccc(C2CC(c3ccco3)=NN2c2ccccc2)cc1` (stereo unspecified) the value was 3.51; for `OC(COc1cccc2ccccc12)CN1CCN(c2ccccc2Cl)CC1` (stereo unspecified), 3.51; for `CCOC(=O)COc1cccc2c(=O)n(CC(=O)NCCc3ccc(OC)c(OC)c3)ccc12`, 3.56. For `COc1ccc(C(=S)N2CCCC2)cc1` the value was 0.82; for `CC(C)c1nc2oc3c(N4CCN(C)CC4)ncnc3c2c2c1CCC2`, -3.12 (active); for `O=C(Nc1nc(-c2ccc3c(c2)OCO3)cs1)c1ccncc1`, -4.14 (active). With `CCN1CC=C2C(C#N)=C(N)C(C#N)(C#N)C(CCc3ccccc3)C2C1` (stereo unspecified), the z-score was 13.8. For `CC(C)(C)NC(=O)NC(=O)CN1CCCc2ccccc21` the value was 2.02; for `COc1ccc(C2=Nn3c(nnc3-c3ccccc3OC)SC2)cc1OC`, -3.31 (active); for `COc1ccc(-n2nc([N+](=O)[O-])c(=NCc3ccco3)n2O)cc1`, 4.25.

Consider `CC1CCc2c(C(=O)N3CCN(S(=O)(=O)c4cccs4)CC3)csc2C1` (stereo unspecified), for which the z-score was -3.81 (active).

As to `O=C(CSc1ncccn1)NC(=O)c1ccccc1`, the z-score was 0.73. In the case of `COc1ccc(N=c2oc3cc(O)ccc3cc2C(=O)Nc2ccccn2)cc1OC`, the z-score is -3.17 (active).

Turning to `Cc1csc(SC(C)C(=O)NCC(=O)Nc2ccc(F)c(F)c2F)n1` (stereo unspecified), the z-score was 4.91. On to `CCc1ccccc1NC(=S)N(CCN(C)C)C(C)c1ccccn1` (stereo unspecified), for which the z-score was -5.14 (active).

In the case of `Fc1ccc(NCc2nnc(SCc3nnc(-c4ccccc4)o3)n2Cc2ccccc2)cc1`, the z-score was -4.77 (active). For `CCn1c(CN2CCCCCC2=O)nnc1SCc1cnc(-c2ccccc2)s1` the value was -3.13 (active); for `N#C/C(=C/c1ccc(N2CCCCCC2)o1)c1cccc(F)c1`, 15.9.

`COc1cc([N+](=O)[O-])ccc1-c1ccc(/C=N/NC(N)=O)o1`: the z-score was 3.33. For `N#Cc1ccc(-c2ccc(Cl)cc2)nc1SCC(=O)c1cccc(Cl)c1` the value was 6.91; for `COc1ccc(N=c2oc3c(OC)cccc3cc2C(=O)NCc2ccco2)c(OC)c1`, -3.31 (active); for `COc1ccc2c(c1OC)C(=O)OC2`, 0.33. For `O=[N+]([O-])c1ccc(N2N=C(c3ccco3)CC2c2ccccc2)cc1` (stereo unspecified) the value was 3.05.

Turning to `NC(=O)c1ccc(NC(=O)COC(=O)c2c3c(nc4ccccc24)/C(=C\c2cccs2)CCC3)cc1`, the z-score is -3.07 (active). For `O=Cc1sc(Nc2ccccc2)nc1Cl` the value was 3.66; for `CC(C)(O)C(O)COc1c2ccoc2cc2oc(=O)ccc12` (stereo unspecified), -0.51. For `Cc1cc(C)nc(N(C#N)CC(=O)N2CCC(C(N)=O)CC2)n1` the value was 1.53; for `CCn1ncc(C2=NOC(C(=O)Nc3cccc(C(C)=O)c3)C2)c1C` (stereo unspecified), -3 (active). For `CN1CC=C2C(C#N)=C(N)C(C#N)(C#N)C(c3ccsc3)C2C1` (stereo unspecified) the value was 4.07; for `C=CCn1c(SCC(=O)Nc2cc3oc4ccccc4c3cc2OC)nnc1-c1cnccn1`, -3.06 (active).

In the case of `OC(CN1CCCCC1)CN(c1ccccc1)c1ccccc1` (stereo unspecified), the z-score is -4.02 (active).

As for `Nc1c(C(=O)c2ccccc2)sc2nsc(SCCN3CCCC3)c12`, the z-score was 6.03. For `O=C1C=C(Nc2ccccc2)C(=O)c2ccccc21` the value was -0.04; for `CCOC(=O)Cc1csc(SCC(=O)Nc2cccc(C#N)c2)n1`, 1.27. For the compound `Cc1ccc(Cn2nnc3c(=O)n(CC(=O)NCc4ccco4)cnc32)cc1`, the z-score was 1.28. For `O=C1c2cccc3c(O)ccc(c23)C(=O)N1Cc1ccco1` the value was 12.8. With `Cc1ccc2nc(C)c(C(=O)O)cc2c1`, the z-score is 3.57. For `O=C(NC1C=CS(=O)(=O)C1)c1sc2ccccc2c1Cl` (stereo unspecified) the value was 3.86; for `Cc1ccc(S(=O)(=O)NC(N)=NCCc2ccc(Cl)cc2)cc1`, -4.29 (active). `CC(=O)c1n[nH]nc1Nc1nc(C)cc(C)n1`: the z-score was 0.61. For `Cc1ccc(-c2ccc(/C=C(\C#N)C(=O)Nc3cc(C)nn3-c3ccccc3)o2)cc1` the value was 3.08; for `CC(C)N=c1scc(-c2ccco2)n1/N=C/c1ccc(O)c(O)c1`, -5.1 (active); for `COc1ccc(C(=O)Nc2ccc(S(=O)(=O)Nc3nccnc3OC)cc2)cc1OC`, -3.5 (active). For `C/C(=N\NC(=O)c1cccc(N/N=C(\C)c2cc(O)ccc2O)c1)c1cc(O)ccc1O` the value was -4.19 (active); for `O=C(CN1CCN(Cc2ccc(Cl)cc2)C1=O)NCCCN1CCN(c2ccc(F)cc2)CC1`, -4.01 (active). For `O=C1c2cccnc2C(=O)N1Cc1ccco1` the value was 2.51; for `CC(C)CCN(C(=S)Nc1cccc(F)c1)C(C)c1cccs1` (stereo unspecified), 4.77.

For `Cc1nc([N+](=O)[O-])c(Br)n1CC(=O)c1cccc([N+](=O)[O-])c1`, the z-score is 2.48. For the compound `COc1ccc(NC(=O)CSc2ncccc2C(=O)OC(C)C)cc1OC`, the z-score was -5.26 (active). As for `CC(C)C(C)(C#N)NC(=O)CSc1nnc(C(F)(F)F)n1C` (stereo unspecified), the z-score is 3.02.

Regarding `Cc1cc2c(ncn2C)c(NS(=O)(=O)c2ccccc2Cl)c1C`, the z-score was -4.59 (active). For `COc1ccc(C2/C=C\CN(S(=O)(=O)c3cccc4cccnc34)CC(=O)N2Cc2ccc(F)cc2)cc1` (stereo unspecified) the value was 7.49; for `Cc1cc(C)cc(N(CC(=O)Nc2cccc(C)n2)S(=O)(=O)c2c(C)noc2C)c1`, 2.42. For `CCNC(=S)NS(=O)(=O)c1ccc(Cl)cc1`, the z-score was -3.8 (active). Consider `S=C(N/N=C/c1cccs1)NC1CC2CCC1C2` (stereo unspecified), for which the z-score is -3.1 (active).

For the compound `Cc1ccc(C)c(Cn2c(C)nc3c(sc(=S)n3-c3ccccc3)c2=O)c1`, the z-score was 2.17.

As for `CCCCNC(=O)CSc1cc(=O)n(C)c2ccccc12`, the z-score was -4.57 (active). For `COc1ccccc1N1CCN(CC(O)COc2ccc(S(=O)(=O)N3CCOCC3)cc2)CC1` (stereo unspecified) the value was -3.8 (active); for `COc1ccccc1C(c1nnnn1Cc1ccccc1)N1CCN(c2nc3ccccc3s2)CC1` (stereo unspecified), -5.06 (active); for `CCN(CC)CCn1c(=S)[nH]c2ccc(Cl)cc2c1=O`, 3.97. For `COc1ccc(S(=O)(=O)N2CCN(c3ncnc4c(-c5ccccc5)nsc34)CC2)cc1` the value was -3.2 (active); for `COc1ccc(-c2ccc3c(N)c(C(=O)c4cccc(OC)c4)sc3n2)cc1`, 4.07; for `O=[N+]([O-])c1ccc(Cc2nnc(-c3ccccc3Cl)o2)cc1`, 2.55.

For `Cc1nc2c(c(=O)n1Cc1ccccc1Cl)c1nc3ccccc3nc1n2Cc1ccco1`, the z-score was -5.21 (active). With `Cc1c2ccccc2nc2c(F)c(NC(C)C)c(F)c(F)c12`, the z-score is 9.6.

Take `Cn1c(SCC(=O)NNC(=O)Cc2ccccc2)nnc1-c1ccc(Cl)cc1`: the z-score was -3.49 (active). For `Cc1cccn2c(=O)c(/C=C3\SC(=S)N(CC(C)C)C3=O)c(NCCCOC(C)C)nc12` the value was 12.1; for `COc1ccc(S(=O)(=O)N(CCCN2CCCC2=O)Cc2cc3c(C)ccc(C)c3[nH]c2=O)cc1`, -4.34 (active).
